Results filed as inconclusive are left out. Active and inactive are the calls of the source. Calls come from the whole dose curve; as a rule, active = well fitted curve in the direction sought with a large enough effect; inconclusive = small, poorly fitted or top-dose-only effect, or another doubt; inactive = no such curve, though single readings can be large; an effect the other way counts as inactive or inconclusive.
What was measured:
[1] = Quantitative High-Throughput drug screen in 47 multiple myeloma cell lines against the NCATS MIPE library collection: JJN3_DSMZ cell viability assay (AID 1918966; note: nearly all actives have a fitted effect of over 50% in size)
In short: (§1)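 CellTiter-Glo ATP luminescence gave viability after 48 h compound treatment at 37C of 500 multiple myeloma cells per well. Normalisation used DMSO-only wells as 100% and media-only wells as 0% viability; primary qHTS of approved and investigational drugs.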

[2] = Quantitative High-Throughput drug screen in 47 multiple myeloma cell lines against the NCATS MIPE library collection: KMS27_JCRB cell viability assay (AID 1918970); note: nearly all actives have a fitted effect of over 30% in size
In short: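 Each line is seeded at 500 cells per well and treated with library compounds for 48 hours under 37 °C, 5% CO2. CellTiter-Glo is then added for 5 min at room temperature before median relative luminescence is recorded.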

[3] = Quantitative High-Throughput drug screen in 47 multiple myeloma cell lines against the NCATS MIPE library collection: KMS12BM_JCRB cell viability assay (AID 1918971); note: nearly all actives have a fitted effect of over 35% in size
In short: (§2)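 Myeloma cells (500 per well) were exposed to MIPE 4.0 compounds by pin transfer and incubated 48 hours at 37C, 5% CO2. Viability was read as ATP by CellTiter-Glo luminescence, normalised to DMSO (100%) and media-only (0%) wells.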

[4] = Quantitative High-Throughput drug screen in 47 multiple myeloma cell lines against the NCATS MIPE library collection: KMS12PE_JCRB cell viability assay (AID 1918972); note: nearly all actives have a fitted effect of over 30% in size
In short: as §1

[5] = Quantitative High-Throughput drug screen in 47 multiple myeloma cell lines against the NCATS MIPE library collection: KMS20_JCRB cell viability assay (AID 1918973); note: nearly all actives have a fitted effect of over 45% in size
In short: as §1

[6] = Quantitative High-Throughput drug screen in 47 multiple myeloma cell lines against the NCATS MIPE library collection: KMS21BM_JCRB cell viability assay (AID 1918974); conditions: ATP luminescence, 48 h; viability: at 45.8 µM (top of the series) unless noted
In short: as §1

[7] = Quantitative High-Throughput drug screen in 47 multiple myeloma cell lines against the NCATS MIPE library collection: KMS26_JCRB cell viability assay (AID 1918975); note: nearly all actives have a fitted effect of over 45% in size
In short: as §2

[8] = Quantitative High-Throughput drug screen in 47 multiple myeloma cell lines against the NCATS MIPE library collection: MOLP8_DSMZ cell viability assay (AID 1918977); note: nearly all actives have a fitted effect of over 45% in size
In short: (§3)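 ATP-based CellTiter-Glo luminescence after 48 h drug exposure (37 °C, 5% CO2) of 500 myeloma cells per well. DMSO-only wells set 100% viability, media-only wells 0%; MIPE 4.0 library added by pin tool.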

[9] = Quantitative High-Throughput drug screen in 47 multiple myeloma cell lines against the NCATS MIPE library collection: OCIMY1_PLB cell viability assay (AID 1918979); note: nearly all actives have a fitted effect of over 35% in size
In short: as §3

[10] = Quantitative High-Throughput drug screen in 47 multiple myeloma cell lines against the NCATS MIPE library collection: MM1S_ATCC cell viability assay (AID 1918980); note: nearly all actives have a fitted effect of over 45% in size
In short: as §3

[11] = Quantitative High-Throughput drug screen in 47 multiple myeloma cell lines against the NCATS MIPE library collection: MM1R_ATCC cell viability assay (AID 1918981); note: nearly all actives have a fitted effect of over 35% in size
In short: as §3

[12] = Quantitative High-Throughput drug screen in 47 multiple myeloma cell lines against the NCATS MIPE library collection: KMS28PE_JCRB cell viability assay (AID 1918983); note: nearly all actives have a fitted effect of over 35% in size
In short: as §3

[13] = Quantitative High-Throughput drug screen in 47 multiple myeloma cell lines against the NCATS MIPE library collection: L363_DSMZ cell viability assay (AID 1918984); note: nearly all actives have a fitted effect of over 40% in size
In short: as §3

[14] = Quantitative High-Throughput drug screen in 47 multiple myeloma cell lines against the NCATS MIPE library collection: KMS34_JCRB cell viability assay (AID 1918985); note: nearly all actives have a fitted effect of over 40% in size
In short: as §3

[15] = Quantitative High-Throughput drug screen in 47 multiple myeloma cell lines against the NCATS MIPE library collection: OCIMY7_PLB cell viability assay (AID 1918987); note: nearly all actives have a fitted effect of over 65% in size
In short: as §3

[16] = Quantitative High-Throughput drug screen in 47 multiple myeloma cell lines against the NCATS MIPE library collection: Karpas25_ECACC cell viability assay (AID 1918968; note: nearly all actives have a fitted effect of over 35% in size)
In short: as §1

[17] = Quantitative High-Throughput drug screen in 47 multiple myeloma cell lines against the NCATS MIPE library collection: NCIH929_DSMZ cell viability assay (AID 1918978); note: nearly all actives have a fitted effect of over 35% in size
In short: as §3

[18] = Quantitative High-Throughput drug screen in 47 multiple myeloma cell lines against the NCATS MIPE library collection: H1112_PLB cell viability assay (AID 1918967; note: nearly all actives have a fitted effect of over 30% in size)
In short: as §1

[19] = Quantitative High-Throughput drug screen in 47 multiple myeloma cell lines against the NCATS MIPE library collection: LP1_DSMZ cell viability assay (AID 1918982); note: nearly all actives have a fitted effect of over 35% in size
In short: as §3

[20] = Quantitative High-Throughput drug screen in 47 multiple myeloma cell lines against the NCATS MIPE library collection: MMM1_PLB cell viability assay (AID 1918976); note: nearly all actives have a fitted effect of over 35% in size
In short: as §3

Measured: Potency
Potency is the fitted concentration of half-maximal effect.

COc1ccc(-c2oc3cc(OC)ccc3c2C(=O)c2ccc(C#N)cc2)cc1
inactive: [1] | [3] | [5] | [7] | [8] | [9] | [11] | [12] | [14]
active: [2] 2.09 µM | [4] 10.5 µM | [6] 1.32 µM | [10] 10.5 µM | [13] 3.32 µM | [15] 14.8 µM

CCCc1nn(C)c2c(=O)[nH]c(-c3cc(S(=O)(=O)N4CCN(C)CC4)ccc3OCC)nc12
inactive: [4] | [13]
active: [1] 18.7 µM | [3] 11.8 µM | [5] 18.7 µM | [10] 20.9 µM

NCCCC(N)(C(=O)O)C(F)F (stereo not drawn)
inactive: [2] | [3] | [4] | [7] | [11] | [12]
active: [1] 20.9 µM | [16] 0.166 µM | [17] 0.0526 µM | [10] 0.105 µM | [13] 5.9 µM

COc1ccc(-c2ccc3c(N4CCOCC4)nc(N4C[C@@H](C)O[C@@H](C)C4)nc3n2)cc1CO
active: [1] 1.87 µM | [16] 0.743 µM | [2] 0.187 µM | [3] 0.0833 µM | [4] 2.35 µM | [5] 0.235 µM | [6] 0.833 µM | [7] 2.96 µM | [8] 1.05 µM | [17] 0.187 µM | [9] 4.69 µM | [10] 0.469 µM | [11] 0.833 µM | [12] 0.187 µM | [13] 0.235 µM | [14] 0.469 µM

CN(C)c1ccc(C2Nc3ccc4ccccc4c3C3=C2C(=O)CC(C)(C)C3)cc1Br (stereo not drawn)
active: [1] 11.8 µM | [18] 5.26 µM | [4] 5.9 µM | [7] 16.6 µM | [12] 23.5 µM | [15] 0.935 µM
inactive: [9] | [10] | [13] | [14]

CCn1cc(C(=O)O)c(=O)c2cc(F)c(N3CCNC(C)C3)c(F)c21 (stereo not drawn)
inactive: [18] | [16] | [2] | [3] | [4] | [5] | [7] | [8] | [9] | [11] | [19] | [12] | [13]

CCOc1ccc(Cc2cc([C@@H]3O[C@H](CO)[C@@H](O)[C@H](O)[C@@H]3O)ccc2Cl)cc1
inactive: [1] | [3] | [7] | [9] | [11] | [19] | [12]
active: [16] 18.7 µM | [2] 16.6 µM | [4] 26.4 µM | [13] 18.7 µM | [15] 3.72 µM

COc1ccc(-c2ccc3c(N4CCOC[C@H]4C)nc(N4CCOC[C@H]4C)nc3n2)cc1CO
active: [1] 0.0132 µM | [3] 0.0118 µM | [4] 0.059 µM | [5] 0.0093 µM | [6] 0.0662 µM | [7] 4.69 µM | [10] 0.0526 µM | [11] 0.0743 µM | [12] 0.0235 µM | [14] 0.0209 µM | [15] 0.209 µM

O=C(O)[C@@H](c1ccc(OCc2ccc3ccccc3n2)cc1)C1CCCC1
inactive: [18] | [16] | [2] | [3] | [4] | [5] | [8] | [17] | [9] | [10] | [12] | [13] | [14]
active: [7] 0.0012 µM | [15] 5.9 µM

CO[C@@H]1[C@H](N(C)C(=O)c2ccccc2)C[C@H]2O[C@]1(C)n1c3ccccc3c3c4c(c5c6ccccc6n2c5c31)C(=O)NC4
active: [1] 4.18 µM | [2] 1.32 µM | [3] 9.35 µM | [4] 0.935 µM | [5] 1.05 µM | [6] 0.166 µM | [7] 3.72 µM | [8] 1.32 µM | [17] 0.935 µM | [9] 5.26 µM | [10] 4.69 µM | [11] 2.09 µM | [12] 5.26 µM | [13] 1.66 µM | [15] 0.235 µM

O=C1[C@H](Cc2ccc(O)cc2)N2C(=O)CCN(C(=O)NCc3ccccc3)[C@H]2CN1Cc1cccc2ccccc12
inactive: [4] | [13]
active: [1] 7.43 µM | [16] 14.8 µM | [3] 4.18 µM | [7] 7.43 µM | [17] 3.72 µM | [9] 16.6 µM | [10] 3.72 µM | [11] 3.32 µM | [12] 9.35 µM

CC(C)(N)C(=O)N[C@H](COCc1ccccc1)C(=O)N1CCC2(CC1)CN(S(C)(=O)=O)c1ccccc12
inactive: [4]
active: [1] 3.72 µM | [16] 16.6 µM | [2] 5.26 µM | [3] 14.8 µM | [7] 0.0264 µM | [10] 23.5 µM | [11] 18.7 µM | [19] 16.6 µM | [12] 18.7 µM

Cc1c(C)c2c(c(C)c1O)CCC(C)(COc1ccc(CC3SC(=O)NC3=O)cc1)O2 (stereo not drawn)
inactive: [1] | [18] | [3] | [8] | [9] | [11] | [19] | [12] | [13]

N#CC[C@H](C1CCCC1)n1cc(-c2ncnc3[nH]ccc23)cn1
inactive: [18] | [8] | [17] | [9]
active: [1] 5.26 µM | [3] 23.5 µM | [20] 16.6 µM | [10] 4.18 µM | [15] 18.7 µM

Source: PubChem BioAssay (NCATS)
